In ChEMBL document CHEMBL3988442, “University of Dundee, Small-Polar-MMV Screening Library” (2021):
Out of some 48,000 compounds screened, about 13,000 (27%) showed an effect of 50% or more. The list shows a part of the results.

test system: Wolbachia pipientis; test: Anti-Wolbachia Cell-Based Screen; format: functional; design: scale not given: in the data most compounds retested in dose-response had high values; conditions: 5 µM

Structure (SMILES) | Percent Effect [%]
Cc1cc(C)n(CC2CN(CCC(=O)NC3CCCCC3)CCO2)n1 (centres undefined) | 118.1
Cc1ccc(C(=O)N2CCc3ncnc(-c4cnn(C)c4)c3CC2)o1 | 96.64
CCC(C)(NCc1cccc(NC(C)=O)c1)c1nc(C)cs1 (centres undefined) | -6.571
CCCS(=O)(=O)N1CCC2(CCC(=O)N(Cc3ccccc3)C2)CC1 | -5.429
O=S(=O)(NC[C@H]1OC[C@@H](NCc2cccs2)[C@@H]1O)c1ccccc1 | -1.267
COCc1nc2cc(NCc3csc(C)n3)ccc2o1 | -10.85
COCCNC(=O)[C@H]1C[C@@](CC(C)C)(C(=O)O)N(C)[C@H]1c1cccnc1 | -5.7
CN1CC(=O)N(c2ccsc2)CC12CCN(C(=O)c1ccccc1)C2.O=C(O)C(F)(F)F (centres undefined) | 8.898
CC(C)=CCN1CCN(Cc2nccn2C)[C@H]2CS(=O)(=O)C[C@H]21 | 99.3
Cc1ccc(C(=O)N2CCN(C(=O)Nc3ccccn3)CC2)o1 | 12.27
Cc1ccc(CS(=O)(=O)CC(=O)NCCCOC(C)C)cc1 | 104.7
Cc1cc(N[C@H]2CCCC[C@@H]2O)n2nccc2n1 | -46.39
Cn1cc(CCC(=O)N2C[C@H]3CC[C@@H]2CN(Cc2ccccc2)C3)cn1 | -15.29
Cc1ccnn1CCC(=O)N1C[C@H]2CC[C@@H]1CN(CC(=O)N(C)C)C2 | -3.709
Cc1cccc2nc(C(=O)N3CCC(Nc4cccnn4)CC3)cn12 | -6.08
Cc1nc(CN2CCC(CNC(=O)Nc3ccccc3)CC2)oc1C | -9.889
O=C(NCc1nc(NC2CCCC2)c2cc(Cl)ccc2n1)c1cncs1 | -2.993
O=C1NCCCCC1NCc1csc(-c2ccsc2)n1 (centres undefined) | -2.584
CCOc1cc2c(cc1CCC(=O)O)CCC2 | -9.267
Cc1ccc(C(=O)NCCC2CN(c3cnn(C)c(=O)c3)CCO2)s1 (centres undefined) | 76.89
COCCCN1CC2(CCC1=O)CCN(Cc1cc(C)no1)CC2 | -12.58
COC(=O)[C@@H]1CN(C(=O)Nc2ccccc2)CCN1C(C)=O | -6.785

Structure (SMILES) | Percent Effect [%]
CSCCC(=O)N1CCCC(c2nccn2Cc2ccncc2)C1 (centres undefined) | -15.94
Cc1nc(CN2CCC(C(=O)N(C)C3CCC(C)CC3)CC2)cs1 (centres undefined) | -8.684
COCc1cncc2c1CCN(C(=O)c1ccc(C)o1)C2 | -6.966
Cc1sc(CN)nc1-c1ccc(Cl)cc1Cl | -19.51
CC[C@@]1(O)CCN(C(=O)CN(C)Cc2ccc(F)cc2)C[C@H]1O | -15.44
CC(CN1CCCC1)C(=O)NCC1CCN(c2cnn(C)c(=O)c2)CC1 (centres undefined) | -3.002
CN(C)CC1CN(C(=O)Cc2ccccc2)Cc2nccn2C1.O=C(O)C(F)(F)F (centres undefined) | 102.6
CCO[C@@H]1CCN(C(=O)N(C)C)[C@@H]1Cc1cnn(C)c1 | 6.075
C[C@]1(O)CN(Cc2ncccc2F)CC[C@@H]1Oc1cccc(F)c1 | 113.6
Fc1ccc(-c2noc(CN3CCC(c4cc[nH]n4)CC3)n2)cc1 | -73.45
CCN1CCn2nc(CCC(=O)N3CCCC3)cc2C1 | 0.2115
COCCCN1CC2(CCCN(c3ncc(Cl)cc3F)C2)CCC1=O (centres undefined) | -2.307
COc1cc(NCCNC(=O)c2cc[nH]c2C)cc(OC)c1 | -11.29
Cc1ccc2nc(C(=O)N3C[C@@H](C(=O)O)[C@H](c4ccccc4)C3)cn2c1 | 107.2
O=C(Nc1ccccc1OC1CCOC1)c1cc[nH]n1 (centres undefined) | -3.911
CC(C)N1CCOC(CC(=O)N2CCCN(Cc3ccncc3)CC2)C1 (centres undefined) | 108.1
CC1CN(c2ccc(CNC(=O)NCCn3ccnc3)cn2)CCO1 (centres undefined) | -7.777
O=C1NCCN(C(=O)CCN2CCCO2)C1c1cccc(F)c1 (centres undefined) | -39.77
CCOC(=O)CCCc1ccc2c(c1)CC(=O)N2 | 6.435
Cc1nccn1CCCn1cncc1-c1ccc2c(c1)CCCN2C.Cl | 98.66
CC(C)N(C)Cc1cnc2n1CCN(CCc1ccccc1)C2.O=C(O)C(F)(F)F.O=C(O)C(F)(F)F | 1.323
CNC(=O)CN1C(=O)CCC12CCCN(Cc1ccccc1F)C2 (centres undefined) | -35.38

Structure (SMILES) | Percent Effect [%]
Cn1ccnc1CN1CCCCC1c1nc(-c2ccccc2)no1 (centres undefined) | 18.03
CCOCC(=O)N1CCC2(CC1)CC(c1ccccc1)CO2 (centres undefined) | 118.3
Cc1[nH]ccc1C(=O)N1CCC2(CC1)c1nc[nH]c1CCN2CC(C)C | 14.8
O=C(NCCCN1CCOCC1)C1CCCN(Cc2ccco2)C1 (centres undefined) | 1.976
CCOC(=O)C1CC2(CCCC2)N2CCC(=O)N12 (centres undefined) | 94.86
O=C(NCc1ccc(C(=O)O)o1)c1ccc(F)cc1 | 8.231
Cc1cccc(C(=O)N2CCCC2)c1NCC(=O)NC1(C#N)CCCC1 | -7.992
CC(=O)N(C)c1nc(Cn2nnnc2C(C)C)cs1 | 102.4
CC(C)CN1CCS(=O)(=O)[C@@H]2CCN(S(=O)(=O)c3ccccc3)CC[C@@H]21.O=C(O)C(F)(F)F | -6.866
CC(C)C(=O)NC(Cc1cc(N(C)C)nc(C2CC2)n1)c1ccccc1 (centres undefined) | 86.08
CC(C)Cc1ncc2c(n1)CN(c1nc(N(C)C)nc3c1CCCC3)C2 | 27.68
CNc1cc(C)nc(N2CCC3(CC2)[C@H](O)C[C@@H]3OC)n1 | 12.2
COCC(=O)NCc1cc(=O)n2c(n1)CN(Cc1ccco1)CCC2 | 106.6
CC(NCc1cccc(C#N)c1)c1ccccn1.Cl (centres undefined) | -10.04
CCCN1CCN(C(=O)c2ccc3nc(C)oc3c2)[C@H]2CS(=O)(=O)C[C@H]21 | -5.857
CC(O)CN1CCN(Cc2coc(-c3ccccc3Cl)n2)CC1 (centres undefined) | 6.495
CCc1nnc(CNC(=O)c2cc3c(nc2OC)CCC3)s1 | 18.91
CO[C@@H]1CN(c2ccccc2)S(=O)(=O)[C@@]12CCNC2 | 127.8
Cc1cc(C)n(CC2CN(Cc3noc(C4CC4)n3)CCO2)n1 (centres undefined) | 115.4
O=C(Nc1ccccc1)N1C[C@H]2C[C@H](C(=O)N3CCOCC3)[C@@H](C1)O2 | 114.8
